# Most compounds without a hit are left out; they make up all but 5.1% or so of the library.
# S1P3 antagonist – antagonists of human S1P3 receptor; inhibition, % at 4.98 µM; CHO S1P3 NFAT-BLA reporter, FRET fluorescence, antagonist mode; actives 0.27% (n = 170,000); AID 485; Q99500;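 active = inhibition above the plate cutoff, the mean inhibition of test wells on that plate plus 3 SD, cut at about 28% in these data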;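 note: cells challenged with S1P at its EC80 of 0.8 µM; blue over green emission ratio from cleaved BLA substrate after 4 h stimulation; 0% = S1P-stimulated wells and 100% = unstimulated DMSO-only wells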
# Cl transport mod – modulates chloride dependent transport by human KCC2; B-score of Tl+ flux slope (higher = more flux/activation; lower = inhibition) at 10 µM; KCC2 cells, thallium flux FluoZin-2 fluorescence; Q9H2X9; actives 2.2% (n = 190,000);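 active = thallium flux slope and its plate-corrected score both differing from the plate sample mean at a set confidence after two filtering rounds, in either direction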;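 note: slope of fluorescence scaled to starting intensity during 10 to 20 s after thallium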
# RAM inhibit – inhibitors of the yeast RAM network; S. cerevisiae dse1pr::URA3 reporter, 5-FOA growth OD615, 2 d; analog-sensitive cbk1-as2 kinase mutant strain; inhibition, % at 50 µM; actives 1.8% (n = 190,000);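 active = inhibition above a set limit, 3 SD over mean compound inhibition, cut at about 8.4% in these data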;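 note: 0% = DMSO-only wells with no growth and 100% = 10 µM 1-NA-PP1 full growth; inhibition rescues growth on 5-FOA so higher OD means more RAM inhibition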
# S1P4 ag – activates the human S1P4 receptor; S1P4-expressing cell line, agonist reporter assay; activation, % at 4.98 µM; actives 0.35% (n = 220,000); in the data active = activation above about 11%;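 note: 0% = DMSO vehicle and 100% = reference agonist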
# S1P4 antag – blocks the human S1P4 receptor | O95977 | S1P4-expressing cells, antagonist mode, reporter read-out | inhibition, % at 4.98 µM | actives 0.26% (n = 220,000); in the data active = inhibition above about 29%;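 note: 0% = wells stimulated with agonist and 100% = vehicle wells without agonist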
# ROMK primary – modulates human ROMK potassium channel activity; P48048; Tet-inducible ROMK, thallium flux fluorescence; actives lie on both sides; B-score at 10 µM; actives 2% (n = 130,000);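 active = signal ratio slope over the read window, or its plate-corrected B-score, at least 3 SD from the plate mean, either direction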;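 note: B-score of the F/F0 ratio slope over 7 to 12 s after thallium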
# Target sequence (P48048 whole entry, looked up): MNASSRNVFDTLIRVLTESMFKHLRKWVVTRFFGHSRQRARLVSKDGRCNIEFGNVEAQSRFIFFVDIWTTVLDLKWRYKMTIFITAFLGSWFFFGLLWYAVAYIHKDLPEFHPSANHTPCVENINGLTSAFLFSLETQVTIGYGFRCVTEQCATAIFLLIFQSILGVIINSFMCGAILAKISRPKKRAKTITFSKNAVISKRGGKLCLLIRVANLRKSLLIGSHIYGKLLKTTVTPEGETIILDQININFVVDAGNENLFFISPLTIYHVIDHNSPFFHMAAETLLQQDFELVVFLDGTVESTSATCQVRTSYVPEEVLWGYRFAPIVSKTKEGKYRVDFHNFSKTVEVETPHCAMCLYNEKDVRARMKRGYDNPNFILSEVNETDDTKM
# KCC2 secondary – confirmation of human KCC2 transport modulators; HEK293-KCC2, thallium flux, FluoZin2 fluorescence; active compounds read high; normalised thallium flux (F/F0 slope) at 10 µM; shares compounds with Cl transport mod; actives 15% (n = 3,700); AID 1713;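 active = thallium flux slope above the same plate's solvent-only control mean plus 3 SD; inconclusive = the two replicate wells disagree; inactive = no significant difference from solvent-only control wells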
# KCC2 bumet counter – thallium flux persisting under bumetanide in KCC2 cells, counter-screen secondary assay; AID 1714; HEK293-KCC2 + bumetanide/ouabain, thallium flux FluoZin2; active compounds read high; actives 49% (n = 3,700); normalized thallium flux at 10 µM; shares compounds with Cl transport mod;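 active = thallium entry rate above the same plate's blocked-transporter control wells by more than 3 SD; inconclusive = the two repeat wells disagree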;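 note: raw slope of fluorescence over initial fluorescence between 10 and 20 s after thallium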
# KCC2 sec2 – confirmation of human KCC2 transport modulators; shares compounds with Cl transport mod; HEK293-KCC2, thallium flux FluoZin2 fluorescence; actives lie on both sides; F/F0 rise rate, 10–20 s post-thallium; normalized thallium flux at 10 µM; actives 23% (n = 3,700); AID 1715;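 active = thallium flux slope more than 3 SD above or below the plate's solvent-only control mean, mostly below; inconclusive = the two repeat wells disagreed; inactive = no significant shift from solvent-only controls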;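 note: raw slope with 0.1% DMSO as baseline and bumetanide as block control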
# HEK293 Tl flux – parental HEK flux effect, counter-screen. thallium flux rate (normalised fluorescence) at 10 µM. actives 46% (n = 3,700). HEK293 parental cells, thallium flux FluoZin2, ouabain; baseline-ratio fluorescence slope, 10–20 s after thallium. shares compounds with Cl transport mod;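 active = thallium flux rate significantly above the same plate's solvent-only control wells, beyond their mean plus 3 SD; inconclusive = the two replicate wells gave conflicting results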
# KCC2 retest ouab – confirmation of human KCC2 modulators with ouabain | shares compounds with Cl transport mod | HEK293-KCC2, thallium flux FluoZin2 fluorescence; bidirectional: low = inhibitor, high = activator | raw Tl+ flux slope (below DMSO = inhibition, above = activation) at 10 µM | actives 48% (n = 3,700) | AID 1717;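 active = thallium flux slope beyond 3 SD from same-plate DMSO control mean in most replicates, usually higher, sometimes lower; inconclusive = repeat tests gave conflicting results; inactive = no significant difference from controls in most replicates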;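 note: slope of initial-normalized fluorescence between seconds 10 and 20 after thallium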
# HEK counter2 – acts in parental HEK cells, second KCC2 counter-screen. shares compounds with Cl transport mod. AID 1718. thallium flux slope at 10 µM. actives 33% (n = 3,700). HEK293 parental, thallium flux FluoZin-2 fluorescence slope;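 active = thallium flux slope above the same plate's solvent-control mean plus 3 SD in both duplicate wells; inconclusive = duplicate wells that disagreed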;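 note: run without ouabain in cells lacking the KCC2 cotransporter; slope of fluorescence scaled to its starting value between 10 and 20 s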
# * marks the source's active call; other numbers are inactive results; ? = inconclusive; / = not tested or not shown.
SMILES,S1P3 antagonist,Cl transport mod,RAM inhibit,S1P4 ag,S1P4 antag,ROMK primary,KCC2 secondary,KCC2 bumet counter,KCC2 sec2,HEK293 Tl flux,KCC2 retest ouab,HEK counter2
COc1c(O)ccc(C2NC(=O)NC(C)=C2C(=O)Nc2ccccc2C)c1[N+](=O)[O-] (centres undefined),-19,0.018,2,-1,-4,-0.43,/,/,/,/,/,/
CCCCC(=O)NC(=S)NNC(=O)c1ccc(Cl)cc1Cl,-11,33*,2,2,0,0.73,0.0099*,0.069*,0.04*,0.048*,0.057*,0.029*
Cc1nc2[nH]c(=O)c3c(n2n1)NC1=C(C(=O)CC(C)(C)C1)C3c1ccc(F)cc1 (centres undefined),-6,/,2,3,-15,0.27,0.006,0.0046,0.03,0.0068,0.018,0.01
Cc1cc(C)c(C2=NOC3C4CCC(C4)C23)c(C)c1 (centres undefined),-5,0.011,0,1,-25,/,/,/,/,/,/,/
Cc1nn(Cc2ccccc2)c(C)c1/C=N/NC(=O)c1ccccc1O,-3,0.52,/,1,9,/,/,/,/,/,/,/
C/C(=N\NC(=S)NC1CCCCC1)c1c(F)cccc1F,6,22*,2,3,2,/,0.014*,0.066*,0.028,0.021*,0.046*,0.011*
Cc1ccccc1-c1cccc([C@@H]2C[C@H]3CN(Cc4cccnc4)C(=O)[C@]34CCCN24)c1,4,/,1,2,-14,-1.3,/,/,/,/,/,/
O=C(/C=C/c1ccco1)NC(=S)Nc1ccccc1N1CCCC1,4,3.2*,1,-1,-1,-0.65,0.012,0.028*,0.032,0.011*,0.023,0.01
CS(=O)(=O)N(CC(=O)NCc1ccncc1)c1cc(Cl)ccc1Cl,13,1.3,0,1,-31,-0.44,/,/,/,/,/,/
O=C1OCCC1Sc1nc2ccccc2c(=O)n1Cc1ccc(F)cc1 (centres undefined),1,39*,4,2,-12,0.13,0.025*,0.14*,?,0.062*,0.097*,0.033*
Cc1ccccc1COCCN1CCN(S(=O)(=O)c2ccccc2)CCC1=O,/,-0.29,/,/,/,/,/,/,/,/,/,/
O=C(CCc1ccccc1)NNC(=S)NC(=O)c1ccccc1,/,10*,-1,2,5,0.75,0.025*,0.061*,0.037,0.03*,0.051*,0.015*
CNC(=S)N/N=C(\C)c1ccc(C(C)(C)C)cc1,1,5.7*,1,1,6,/,0.0093,0.018*,0.032,0.022*,?,0.013*
Cc1ccc(S(=O)(=O)CCC(=O)OCC(=O)NCc2ccc(Cl)cc2)cc1,-29,-0.43,1,2,-2,-0.64,/,/,/,/,/,/
CC1CCCCC1NC(=S)NC(=O)c1ccccc1Br (centres undefined),-12,22*,2,-1,-1,0.96,0.0074,0.0097*,0.035,0.014*,0.027*,0.015*
CN(C)CC(O)COc1cccc(OCC(O)CN(C)C)c1 (centres undefined),/,/,1,-1,-7,0.022,0.0075,0.0044,0.031,0.0079,0.02,0.01
N/C(=N\OC(=O)c1ccc(Cl)cc1Cl)c1ccncc1,3,0.56,/,1,-16,/,/,/,/,/,/,/
CC(C)c1ccc(CNC(=O)C(=O)Nc2nccs2)cc1,-10,12*,3,0,-14,0.0014,?,0.019*,0.035,0.019*,?,0.016*
CCc1ccc(OCCNC(=O)c2ccccc2SCc2ccccc2)cc1,/,/,8.8*,-1,-20,/,0.0082,?,0.024*,0.0038,0.015*,0.011

# Source: PubChem BioAssay
